Assay results: PubChem BioAssay AID602295 (Broad Institute, 2012)
Calls of active or inactive are those of the source.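 Rule for the calls: active = every separate test run called active, meaning the signal drops and a potency is fitted within twice the top valid dose; inconclusive = runs disagree, poor fit, or flat partial inhibition; inactive = all runs inactive, flat, opposite direction or too weak.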

Target: Mitogen-activated protein kinase 3 (Homo sapiens) (UniProt P27361)
Assay: ERK1 kinase inhibitors, dose response, selectivity assay for Dyrk1A inhibitor NFAT project, biochemical, ADP-Glo luminescence, cherry pick, set 2 (AID 602295)

Chain of Mitogen-activated protein kinase 3 (Homo sapiens) (P27361 whole entry, looked up): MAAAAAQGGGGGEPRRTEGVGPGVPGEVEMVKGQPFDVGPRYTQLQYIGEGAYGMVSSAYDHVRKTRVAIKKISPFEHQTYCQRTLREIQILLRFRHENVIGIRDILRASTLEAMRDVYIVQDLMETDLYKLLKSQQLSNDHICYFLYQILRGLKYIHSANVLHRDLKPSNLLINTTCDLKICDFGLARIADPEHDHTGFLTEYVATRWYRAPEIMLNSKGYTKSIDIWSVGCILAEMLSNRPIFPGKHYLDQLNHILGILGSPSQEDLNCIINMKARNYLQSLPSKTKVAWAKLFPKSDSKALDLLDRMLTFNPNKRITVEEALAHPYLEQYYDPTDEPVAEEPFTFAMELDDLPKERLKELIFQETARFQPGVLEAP

Question: With `COc1ccc2c(c1)[nH]c1c(C)nccc12` as the compound, how does the outcome read?
Answer: inactive
